Source: PubChem BioAssay (Tox21)
Inconclusive results are not listed. The source made the active and inactive calls. Calls follow the shape of the dose curve; as a rule, active = well fitted curve in the direction sought with a large enough effect in the repeat runs; inconclusive = weak or mixed curves; inactive = no such curve, though single readings can be large; an effect the other way counts as inactive or inconclusive.

Legend:
[1] = molecular target: Nuclear receptor subfamily 1 group I member 2 (Homo sapiens) (UniProt O75469); assay: Human pregnane X receptor (PXR) small molecule agonists, qHTS assay (AID 1346982); also: nearly all actives have a fitted effect of over 35% in size; also: potency is read from the fitted curve at half-maximal effect
Chain of Nuclear receptor subfamily 1 group I member 2 (Homo sapiens) (O75469 whole entry, looked up): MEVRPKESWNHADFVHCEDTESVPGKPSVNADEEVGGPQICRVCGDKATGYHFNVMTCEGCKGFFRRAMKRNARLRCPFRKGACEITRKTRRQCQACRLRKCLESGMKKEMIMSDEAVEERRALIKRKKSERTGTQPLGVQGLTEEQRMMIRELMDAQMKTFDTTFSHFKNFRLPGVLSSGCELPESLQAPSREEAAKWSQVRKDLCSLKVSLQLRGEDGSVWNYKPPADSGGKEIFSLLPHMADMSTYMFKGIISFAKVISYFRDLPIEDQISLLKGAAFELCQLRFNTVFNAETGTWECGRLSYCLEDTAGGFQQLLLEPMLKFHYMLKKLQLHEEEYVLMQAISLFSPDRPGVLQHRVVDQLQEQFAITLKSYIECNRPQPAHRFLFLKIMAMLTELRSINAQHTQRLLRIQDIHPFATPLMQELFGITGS
Procedure, shortened: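 PXR-Luc HepG2 reporter cells (CYP3A4-driven luciferase) in 5% charcoal-stripped FBS medium, plated 5 h before compound addition, then treated 24 h at 37C. Luciferase read by ONE-Glo luminescence after 30 min at room temperature.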

[2] = molecular target: Cytochrome P450 2D6 (Homo sapiens) (UniProt P10635); assay: Cytochrome P450 Family 2 Subfamily D Member 6 (CYP2D6) small molecule antagonists: luciferase reporter qHTS assay (AID 1671196); also: nearly all actives have a fitted effect of over 50% in size; also: potency is read from the fitted curve at half-maximal effect; as to activity change, negative = inhibition: series mostly up to about 120 µM
Chain of Cytochrome P450 2D6 (Homo sapiens) (P10635 whole entry, looked up): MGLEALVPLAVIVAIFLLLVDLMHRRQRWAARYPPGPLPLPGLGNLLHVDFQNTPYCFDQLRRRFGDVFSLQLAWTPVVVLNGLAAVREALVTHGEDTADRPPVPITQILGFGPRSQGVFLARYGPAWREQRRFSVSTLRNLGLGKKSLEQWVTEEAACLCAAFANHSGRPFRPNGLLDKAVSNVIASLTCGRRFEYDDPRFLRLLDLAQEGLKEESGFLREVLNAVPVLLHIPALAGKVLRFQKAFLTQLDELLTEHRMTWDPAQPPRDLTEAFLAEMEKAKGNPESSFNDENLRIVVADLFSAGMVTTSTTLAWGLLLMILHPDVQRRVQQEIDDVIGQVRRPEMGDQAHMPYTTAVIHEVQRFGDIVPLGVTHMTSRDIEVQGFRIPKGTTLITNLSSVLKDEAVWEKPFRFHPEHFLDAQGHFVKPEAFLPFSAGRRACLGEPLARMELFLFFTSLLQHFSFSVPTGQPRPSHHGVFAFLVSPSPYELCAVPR
Procedure, shortened: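 Cell-free P450-Glo system: CYP2D6 with proluciferin substrate was pre-incubated with compound for 10 min, then reacted with NADPH regeneration for 1 h at room temperature. Luciferin product was detected after 20 min, and data were reported as relative luminescence units.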

[3] = molecular target: Cytochrome P450 2C19 (Homo sapiens) (UniProt P33261); assay: Cytochrome P450 Family 2 Subfamily C Member 19 (CYP2C19) small molecule antagonists: luciferase reporter qHTS assay (AID 1671197); also: nearly all actives have a fitted effect of over 65% in size; also: potency is read from the fitted curve at half-maximal effect; as to activity change, negative = inhibition: series mostly up to about 120 µM
Chain of Cytochrome P450 2C19 (Homo sapiens) (P33261 whole entry, looked up): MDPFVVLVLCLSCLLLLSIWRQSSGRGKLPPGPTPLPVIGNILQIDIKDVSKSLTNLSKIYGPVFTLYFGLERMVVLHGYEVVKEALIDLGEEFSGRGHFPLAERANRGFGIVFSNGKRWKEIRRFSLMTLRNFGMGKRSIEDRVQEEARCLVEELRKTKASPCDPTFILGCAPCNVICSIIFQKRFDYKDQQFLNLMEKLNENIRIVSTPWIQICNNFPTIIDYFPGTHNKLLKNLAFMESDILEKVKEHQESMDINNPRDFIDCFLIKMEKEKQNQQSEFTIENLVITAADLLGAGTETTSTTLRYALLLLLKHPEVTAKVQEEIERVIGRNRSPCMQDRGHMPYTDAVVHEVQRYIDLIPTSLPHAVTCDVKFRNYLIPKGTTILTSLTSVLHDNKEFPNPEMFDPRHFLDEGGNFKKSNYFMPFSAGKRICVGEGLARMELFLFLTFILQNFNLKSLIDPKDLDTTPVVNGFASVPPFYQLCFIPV
Procedure, shortened: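 Enzyme-substrate mix with proluciferin substrate (P450-Glo CYP2C19 system) preincubated with compounds 10 min at room temperature; NADPH regeneration solution added, 37C for 1 h; detection reagent stops reaction, luminescence read after 20 min. Ketoconazole positive control.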

[4] = molecular target: Cytochrome P450 2C9 (Homo sapiens) (UniProt P11712); assay: Cytochrome P450 Family 2 Subfamily C Member 9 (CYP2C9) small molecule antagonists: luciferase reporter qHTS assay (AID 1671198); also: nearly all actives have a fitted effect of over 50% in size; also: potency is read from the fitted curve at half-maximal effect; as to activity change, negative = inhibition: series mostly up to about 120 µM
Chain of Cytochrome P450 2C9 (Homo sapiens) (P11712 whole entry, looked up): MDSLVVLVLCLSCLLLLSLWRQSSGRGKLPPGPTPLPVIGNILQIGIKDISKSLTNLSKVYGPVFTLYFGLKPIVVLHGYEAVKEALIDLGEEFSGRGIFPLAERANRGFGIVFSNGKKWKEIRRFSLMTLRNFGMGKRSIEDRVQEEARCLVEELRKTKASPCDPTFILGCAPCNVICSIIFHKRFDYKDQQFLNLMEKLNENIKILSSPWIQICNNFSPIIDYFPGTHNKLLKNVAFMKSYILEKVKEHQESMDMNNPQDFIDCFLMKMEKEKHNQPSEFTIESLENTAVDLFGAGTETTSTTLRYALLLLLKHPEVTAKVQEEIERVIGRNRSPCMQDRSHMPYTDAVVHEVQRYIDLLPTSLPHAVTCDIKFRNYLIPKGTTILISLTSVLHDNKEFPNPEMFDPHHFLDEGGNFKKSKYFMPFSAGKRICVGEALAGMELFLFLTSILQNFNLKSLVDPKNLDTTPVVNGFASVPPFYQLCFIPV
Procedure, shortened: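 Enzyme-substrate mix preincubated with compound 10 min at room temperature; reaction started with NADPH regeneration solution, 1 h 37C. Luminescent luciferin product read after 20 min detection reagent.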

[5] = molecular target: Cytochrome P450 1A2 (Homo sapiens) (UniProt P05177); assay: Cytochrome P450 Family 1 Subfamily A Member 2 (CYP1A2) small molecule antagonists: luciferase reporter qHTS assay (AID 1671199); also: nearly all actives have a fitted effect of over 50% in size; also: potency is read from the fitted curve at half-maximal effect; as to activity change, negative = inhibition: series mostly up to about 120 µM
Chain of Cytochrome P450 1A2 (Homo sapiens) (P05177 whole entry, looked up): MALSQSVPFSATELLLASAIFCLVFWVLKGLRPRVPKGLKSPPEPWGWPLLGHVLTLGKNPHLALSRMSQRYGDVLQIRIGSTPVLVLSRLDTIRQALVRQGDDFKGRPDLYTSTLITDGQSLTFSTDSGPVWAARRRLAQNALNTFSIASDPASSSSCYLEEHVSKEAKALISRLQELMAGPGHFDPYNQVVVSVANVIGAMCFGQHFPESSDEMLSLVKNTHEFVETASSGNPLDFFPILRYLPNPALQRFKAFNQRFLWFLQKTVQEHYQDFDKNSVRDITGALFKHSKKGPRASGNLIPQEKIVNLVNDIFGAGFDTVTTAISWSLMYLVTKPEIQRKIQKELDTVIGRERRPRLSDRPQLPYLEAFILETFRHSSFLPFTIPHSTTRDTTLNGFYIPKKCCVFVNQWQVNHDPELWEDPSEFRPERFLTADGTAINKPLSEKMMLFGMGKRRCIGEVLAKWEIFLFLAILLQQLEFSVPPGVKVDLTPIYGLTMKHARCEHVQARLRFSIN
Procedure, shortened: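 P450-Glo CYP1A2 enzyme–proluciferin substrate mix with compound 10 min at room temperature, then NADPH regeneration 1 h at room temperature. Luciferin detection reagent added, luminescence read after 20 min; furafylline positive control.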

[6] = molecular target: Voltage-gated inwardly rectifying potassium channel KCNH2 (Homo sapiens) (UniProt Q12809); assay: Human Ether-a-go-go-Related Gene (hERG) channel small molecule antagonists: fluorescence cell-based qHTS assay (AID 1671200);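 also: hERG-expressing U2OS cells given a thallium stimulus after FluxOR II dye loading; series mostly up to about 77 µM; nearly all actives have a fitted effect of over 50% in size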
Chain of Voltage-gated inwardly rectifying potassium channel KCNH2 (Homo sapiens) (Q12809 whole entry, looked up): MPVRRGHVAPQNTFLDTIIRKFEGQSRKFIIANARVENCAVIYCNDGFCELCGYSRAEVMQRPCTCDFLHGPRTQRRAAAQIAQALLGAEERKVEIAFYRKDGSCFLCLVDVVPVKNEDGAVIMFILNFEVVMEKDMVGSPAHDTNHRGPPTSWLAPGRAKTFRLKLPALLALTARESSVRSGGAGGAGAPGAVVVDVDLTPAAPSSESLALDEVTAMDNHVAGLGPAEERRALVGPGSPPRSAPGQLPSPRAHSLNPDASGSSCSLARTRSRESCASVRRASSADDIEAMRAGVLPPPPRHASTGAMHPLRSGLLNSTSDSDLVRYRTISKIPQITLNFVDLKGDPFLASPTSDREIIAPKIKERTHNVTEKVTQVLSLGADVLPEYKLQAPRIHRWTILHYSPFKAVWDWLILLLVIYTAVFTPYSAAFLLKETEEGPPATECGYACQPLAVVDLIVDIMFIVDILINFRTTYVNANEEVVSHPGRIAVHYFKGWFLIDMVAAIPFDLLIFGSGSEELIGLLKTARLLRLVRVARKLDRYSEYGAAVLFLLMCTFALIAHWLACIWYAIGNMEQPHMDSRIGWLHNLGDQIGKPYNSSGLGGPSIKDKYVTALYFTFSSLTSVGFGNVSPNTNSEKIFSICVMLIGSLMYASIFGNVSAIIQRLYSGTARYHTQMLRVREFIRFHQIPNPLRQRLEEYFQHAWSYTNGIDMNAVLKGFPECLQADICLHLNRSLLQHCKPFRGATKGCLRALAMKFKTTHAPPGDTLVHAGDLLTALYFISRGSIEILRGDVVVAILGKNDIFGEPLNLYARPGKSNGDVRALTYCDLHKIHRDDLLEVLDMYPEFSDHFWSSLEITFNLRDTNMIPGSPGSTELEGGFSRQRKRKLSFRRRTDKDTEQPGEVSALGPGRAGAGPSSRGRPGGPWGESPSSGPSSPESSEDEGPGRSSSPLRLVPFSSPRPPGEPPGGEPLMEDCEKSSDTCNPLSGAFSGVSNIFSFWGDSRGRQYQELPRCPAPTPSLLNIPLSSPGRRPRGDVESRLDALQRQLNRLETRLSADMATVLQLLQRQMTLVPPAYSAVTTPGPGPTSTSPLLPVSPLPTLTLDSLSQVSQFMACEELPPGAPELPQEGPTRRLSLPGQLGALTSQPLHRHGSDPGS
Procedure, shortened: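 Cell line hERG-U2OS; dye FluxOR II, 1 h RT dark; Tl+ stimulus; ex 480/em 540 nm, read each second for 2 min.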

[7] = molecular target: Cytochrome P450 3A4 (Homo sapiens) (UniProt P08684); assay: Cytochrome P450 Family 3 Subfamily A Member 4 (CYP3A4) small molecule antagonists: luciferase reporter qHTS assay (AID 1671201); also: nearly all actives have a fitted effect of over 50% in size; also: potency is read from the fitted curve at half-maximal effect; as to activity change, negative = inhibition: series mostly up to about 120 µM
Chain of Cytochrome P450 3A4 (Homo sapiens) (P08684 whole entry, looked up): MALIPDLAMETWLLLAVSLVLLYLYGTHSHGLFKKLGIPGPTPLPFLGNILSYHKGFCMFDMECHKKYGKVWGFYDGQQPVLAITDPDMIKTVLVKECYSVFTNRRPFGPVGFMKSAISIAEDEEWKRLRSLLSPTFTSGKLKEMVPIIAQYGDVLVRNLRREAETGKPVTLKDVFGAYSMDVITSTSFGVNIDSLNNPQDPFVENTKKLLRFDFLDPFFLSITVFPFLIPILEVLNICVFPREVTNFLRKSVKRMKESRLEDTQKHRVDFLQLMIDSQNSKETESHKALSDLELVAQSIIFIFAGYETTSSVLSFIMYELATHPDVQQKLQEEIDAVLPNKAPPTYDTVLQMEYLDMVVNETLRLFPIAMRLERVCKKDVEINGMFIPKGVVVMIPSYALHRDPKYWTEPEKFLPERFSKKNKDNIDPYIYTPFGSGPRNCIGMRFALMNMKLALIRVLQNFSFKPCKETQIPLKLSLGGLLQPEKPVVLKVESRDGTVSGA
Procedure, shortened: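 Room-temperature assay throughout: 10 min compound–enzyme/substrate preincubation, 1 h reaction after NADPH regeneration solution, 20 min detection. Luciferin formed from proluciferin substrate is quantified by luminescence.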

[8] = molecular target: Nuclear receptor subfamily 1 group I member 2 (Homo sapiens) (UniProt O75469); assay: Human pregnane X receptor (PXR) activation by small molecules, qHTS assay (AID 1346985); also: nearly all actives have a fitted effect of over 40% in size
Procedure, shortened: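 DPX-2 cells (HepG2 co-transfected with a PXR response element and a CYP3A4-promoter luciferase construct) were seeded at 2,000 per well, rested 5 hr at 37C, then exposed to DMSO-dissolved compounds for 24 hr. Activation was read as luciferase luminescence.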

[9] = molecular target: Nuclear receptor subfamily 1 group I member 2 (Rattus norvegicus) (UniProt Q9R1A7); assay: Rat pregnane X receptor (rPXR) activation by small molecules, qHTS assay (AID 1346983); conditions: rPXR luciferase reporter cells, One-Glo luminescence, 24 h; hits give high values; also: nearly all actives have a fitted effect of over 20% in size
Chain of Nuclear receptor subfamily 1 group I member 2 (Rattus norvegicus) (Q9R1A7 whole entry, looked up): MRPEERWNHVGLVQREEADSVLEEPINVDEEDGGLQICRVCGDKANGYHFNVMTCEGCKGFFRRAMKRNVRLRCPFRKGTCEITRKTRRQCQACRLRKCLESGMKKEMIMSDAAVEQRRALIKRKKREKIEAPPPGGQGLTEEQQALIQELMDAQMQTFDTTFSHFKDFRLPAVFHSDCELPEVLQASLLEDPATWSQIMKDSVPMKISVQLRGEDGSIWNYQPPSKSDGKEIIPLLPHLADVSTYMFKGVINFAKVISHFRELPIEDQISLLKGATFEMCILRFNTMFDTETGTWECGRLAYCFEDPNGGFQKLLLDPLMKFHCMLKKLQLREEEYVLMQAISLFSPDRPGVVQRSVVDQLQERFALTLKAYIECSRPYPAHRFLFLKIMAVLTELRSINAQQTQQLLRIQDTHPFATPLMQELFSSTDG
Procedure, shortened: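 Luminescent readout (One-Glo luciferase, 30 min room temperature) followed 24 hr compound treatment at 37 C of rPXR cells plated 2,000 per well and preincubated 5hr; qHTS format with compounds delivered in DMSO.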
% is scaled to controls: 0 for no effect and ±100 for the full control effect.

C=CC(=O)CCCCC
inactive: Potency [1] | Potency [2] | Potency [3] | Potency [4] | Potency [5] | Potency [6] | Potency [7]

CCCCCCCCCCCCCBr
active: Potency [3] 70.8 µM | Potency [5] 22.4 µM
inactive: Potency [1] | Potency [2] | Potency [4] | Potency [6] | Potency [7]

COCCc1ccccn1
inactive: Potency [1] | Potency [2] | Potency [3] | Potency [4] | Potency [5] | Potency [6] | Potency [7]

N#Cc1ccccc1O
inactive: Potency [1] | Potency [2] | Potency [3] | Potency [4] | Potency [5] | Potency [6] | Potency [7]

CO[C@@]1(NC(=O)Cc2cccs2)C(=O)N2C(C(=O)O)=C(COC(N)=O)CS[C@@H]21
inactive: Potency [1] | Potency [2] | Potency [3] | Potency [4] | Potency [5] | Potency [6] | Potency [7]

CC(=O)OC1CCCCC1C(C)(C)C (centres undefined)
inactive: Potency [1] | Potency [2] | Potency [3] | Potency [4] | Potency [5] | Potency [6] | Potency [7]

CC(=O)OC(C)=O
inactive: Potency [1] | Potency [2] | Potency [4] | Potency [5] | Potency [6] | Potency [7]
active: Potency [3] 72.3 µM

C[C@]12CCC(=O)C=C1CC[C@H]1[C@@H]3CC[C@](O)(C(=O)CO)[C@@]3(C)C[C@H](O)[C@@]12F
inactive: Potency [1] | Potency [8] | Potency [2] | Potency [3] | Potency [5]

CC(C)c1ccc(C=O)cc1
inactive: Potency [1] | Potency [2] | Potency [3] | Potency [4] | Potency [5] | Potency [6] | Potency [7]

Cc1ncc([N+](=O)[O-])n1CC(C)O (centres undefined)
inactive: Potency [1] | max activation [9] -2.68% | Potency [2] | Potency [3] | Potency [4] | Potency [5] | Potency [6] | Potency [7]

CO[Si](CCCn1c(=O)n(CCC[Si](OC)(OC)OC)c(=O)n(CCC[Si](OC)(OC)OC)c1=O)(OC)OC
active: Potency [7] 17.7 µM
inactive: Potency [1] | Potency [2] | Potency [3] | Potency [4] | Potency [5] | Potency [6]

CCCCSCCCC
inactive: Potency [1] | Potency [2] | Potency [5] | Potency [6] | Potency [7]
active: Potency [3] 79.6 µM | Potency [4] 63.3 µM

C=CC(=O)OCC1CCCO1 (centres undefined)
inactive: Potency [1] | Potency [2] | Potency [3] | Potency [4] | Potency [5] | Potency [6] | Potency [7]

CO/N=C(/C(=O)N[C@@H]1C(=O)N2C(C(=O)[O-])=C(C[n+]3ccn4ncccc43)CS[C@H]12)c1nsc(N)n1
active: Potency [5] 27.5 µM
inactive: Potency [1] | Potency [2] | Potency [3] | Potency [4] | Potency [6] | Potency [7]

CC(C)NC(=O)c1ccc(C=O)cc1
inactive: Potency [1] | Potency [2] | Potency [3] | Potency [4] | Potency [6] | Potency [7]
active: Potency [5] 34.7 µM

CCN(CC)CCN
inactive: Potency [1] | Potency [2] | Potency [3] | Potency [4] | Potency [5] | Potency [6] | Potency [7]

CCC(=O)Oc1ccc2c(c1)CC[C@@H]1[C@@H]2CC[C@@]2(C)[C@H]1C[C@@H](OC(=O)CC)[C@@H]2OC(=O)CC
active: Potency [3] 27.5 µM | Potency [4] 24.5 µM
inactive: Potency [1] | Potency [2] | Potency [5] | Potency [6] | Potency [7]

CCC(=O)c1c(O)cc(O)cc1O
active: Potency [2] 27.5 µM | Potency [4] 13.8 µM | Potency [5] 12.9 µM
inactive: Potency [1] | Potency [8] | Potency [6]

COC(=O)CCCCC(=O)O
inactive: Potency [1] | Potency [2] | Potency [3] | Potency [4] | Potency [5] | Potency [6] | Potency [7]

CC(C)(C)NC[C@H](O)COc1cccc2c1CCCC2=O
inactive: Potency [1] | max activation [9] 0.088% | Potency [8] | Potency [4] | Potency [5] | Potency [6] | Potency [7]

C=C(C)C1CC=C(C)C(=O)C1 (centres undefined)
inactive: Potency [1] | Potency [2] | Potency [3] | Potency [4] | Potency [5] | Potency [6] | Potency [7]

O=C(O)CNC(=O)CNC(=O)CNC(=O)CSC(=O)c1ccccc1
inactive: Potency [1] | Potency [2] | Potency [3] | Potency [4] | Potency [5] | Potency [6] | Potency [7]

O=C1NC(c2ccccc2)(c2ccccc2)C(=O)N1COP(=O)(O)O
inactive: Potency [1] | Potency [2] | Potency [3] | Potency [4] | Potency [5] | Potency [6] | Potency [7]

Cc1cc(C)c(C(=O)O)c(C)c1
inactive: Potency [1] | Potency [2] | Potency [3] | Potency [4] | Potency [7]
active: Potency [5] 39.9 µM

CC1OCCC1=O (centres undefined)
inactive: Potency [1] | Potency [2] | Potency [3] | Potency [4] | Potency [5] | Potency [7]

CCCCCCCCCCCCCCCCCCOCCO
inactive: activation [1] 0.259% [at 19 µM] | activity change, negative = inhibition [2] -7.3% [at 23.6 µM] | activity change, negative = inhibition [3] 7.26% [at 23.6 µM] | activity change, negative = inhibition [4] -10.3% [at 23.6 µM] | activity change, negative = inhibition [7] 11.9% [at 23.6 µM]
active: Potency [5] 7.12 µM

CCC(=O)CC
inactive: Potency [1] | Potency [2] | Potency [3] | Potency [4] | Potency [6] | Potency [7]

Cc1ccc2c(c1)C(=O)c1ccccc1C2=O
active: Potency [1] 15.3 µM | Potency [2] 28.2 µM | Potency [3] 11.2 µM | Potency [4] 12.6 µM | Potency [5] 8.91 µM | Potency [7] 7.07 µM
